Experimental data reported in PubChem BioAssay.
The source made the active and inactive calls.

Key:
[1] = system: Human papillomavirus type 1a protein E7 (residues 44-93); assay: small molecules binding HPV E7 44-93 – biochemical, small-molecule microarray, residues 44-93, 635 nm fluorescence, primary screen (AID 1108); settings: fluorescence 635 nm, higher = more signal;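 further: E7 fragment applied at 1 µg/mL in TBST for 1 h at 4 C; score combines spot fluorescence with its signal to noise ratio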
[2] = hepatitis C replication reporter changes, two-sided – Huh7 cells, luciferase reporter, HCV replication inhibitor project, primary screen (AID 1109); settings: Huh7 HCV replicon luciferase reporter, 48 h; higher = more signal;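 further: huh7 hepatoma cells harbouring a luciferase neomycin HCV replicon reporter; luciferase luminescence as measure of HCV replicon replication; test concentration not given here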
[3] = target: Left-right determination factor 2 (Homo sapiens) (UniProt O00292); assay: small molecules binding LEFTY2 protein – biochemical, small-molecule microarray, 635 nm fluorescence scan, primary screen (AID 1110); settings: higher = more signal
[4] = target: Calmodulin-1 (Homo sapiens) (UniProt P0DP23); assay: small molecules binding calmodulin-1 with EGTA – biochemical, small-molecule microarray, Cy5-labelled CALM1, profiling panel (AID 1111); settings: Cy5-CALM1 binding fluorescence, higher = more signal;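 further: labelled calmodulin applied in Tris saline Tween buffer holding calcium plus EGTA and DTT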
[5] = target: Calmodulin-1 (Homo sapiens) (UniProt P0DP23); assay: small molecules binding Ca-loaded calmodulin-1 – biochemical, small-molecule microarray, Cy5-labelled CALM1, plus calcium, artefact control for SMM control-protein annotation, profiling panel (AID 1112); settings: Cy5-CALM1 binding fluorescence, higher = more signal;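 further: score merges spot fluorescence with signal to noise from triplicate slides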
[6] = probe aWnt5a binding to arrayed compounds – biochemical, biotinylated probe, 635/667 nm fluorescence, primary screen (AID 1113); settings: small-molecule microarray, higher = more signal;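 further: score merges 667 nm fluorescence intensity with signal-to-noise per printed feature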
[7] = probe aShh binding to arrayed compounds – biochemical, biotinylated probe, 635/667 nm fluorescence, primary screen (AID 1114); settings: small-molecule microarray, higher = more signal;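 further: probe is biotin-labelled aShh protein from a stem cell growth factor screen; measures binding of labelled protein to compounds printed on the slide; score merges feature fluorescence at 667 nm with signal-to-noise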
[8] = probe aNog binding to arrayed compounds – biochemical, biotinylated probe, 635/667 nm fluorescence, primary screen (AID 1115); settings: small-molecule microarray, higher = more signal;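 further: probe is biotinylated aNog protein used at 0.15 µg/mL for 1 h at 4 C; z-score combines 667 nm fluorescence of each spot with its signal to noise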
[9] = target: Torsin-1A-interacting protein 1 (Homo sapiens) (UniProt Q5JTV8); assay: compound microarray binding of lysate hLAP1 – cell lysate, small-molecule microarray, COS7 lysate, 635/667 nm fluorescence, primary screen (AID 1116); settings: 635 nm fluorescence, higher = more signal
[10] = target: Alpha-bungarotoxin (Bungarus multicinctus) (UniProt P60615); assay: compounds binding labelled alpha-BTX control protein – biochemical, small-molecule microarray, Alexa647 label, 635/667 nm fluorescence, artefact control for SMM control protein annotation, profiling panel (AID 1117); settings: alpha-BTX-A647 binding fluorescence, higher = more signal
[11] = target: Albumin (Bos taurus) (UniProt P02769); assay: compounds binding labelled BSA control protein – biochemical, small-molecule microarray, Alexa647 label, 635/667 nm fluorescence, artefact control for SMM control protein annotation, profiling panel (AID 1118); settings: BSA-A647 binding, fluorescence 635 nm, higher = more signal;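 further: score merges 667 nm emission intensity and signal-to-noise per printed compound spot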
[12] = probe aXIP binding to arrayed compounds – biochemical, NeuroSMM set, 635/667 nm fluorescence, primary screen (AID 1119); settings: small-molecule microarray, higher = more signal, called active from +8 up or from −8 down;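 further: probe is the protein aXip251-270 applied at 1 µg/mL to compound-printed slides; binding of probe to printed compounds measured as 667 nm fluorescence plus signal to noise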
[13] = probe aNOTCH3 binding on compound microarray – biochemical, small-molecule microarray, 635/667 nm fluorescence, primary screen (AID 1120); settings: higher = more signal;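 further: probe is a biotin-tagged antibody raised against NOTCH3 rather than NOTCH3 protein; score merges spot fluorescence near 667 nm with spot signal to noise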
[14] = probe aNOTCH2 binding on compound microarray – biochemical, small-molecule microarray, 635/667 nm fluorescence, primary screen (AID 1121); settings: higher = more signal;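 further: score merges feature fluorescence read at 667 nm with its signal to noise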
[15] = target: Carbonic anhydrase 2 (Homo sapiens) (UniProt P00918); assay: compounds binding carbonic anhydrase 2 – biochemical, small-molecule microarray, Alexa647-labelled CAII, profiling panel (AID 1122); settings: CAII-A647 binding fluorescence, higher = more signal
[16] = COS7 lysate on small-molecule microarray, probe aHis, 635 nm (AID 1123); settings: COS7 cell lysate, fluorescence, higher = more signal;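 further: z-score combines 667nm fluorescence intensity with signal-to-noise per printed compound spot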
[17] = probe aLAP1 signal on lysate-treated microarray – cell lysate, small-molecule microarray, COS7 lysate, primary screen (AID 1124); settings: probe aLAP1, fluorescence, higher = more signal;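 further: lysate comes from COS7 cells expressing LAP1 and is applied at 0.3 µg/mL; score merges spot fluorescence near 667 nm with signal-to-noise over triplicate slides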
[18] = system: Sam68 (KHDRBS1); assay: compounds binding KHDRBS1 protein – biochemical, small-molecule microarray, 635 nm fluorescence, primary screen (AID 1125); settings: higher = more signal;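 further: score merges 667 nm channel intensity with signal to noise over triplicate slides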
[19] = system: Chordin-like protein 2 (CHRDL2); assay: compounds binding chordin-like 2 – biochemical, small-molecule microarray, 635 nm fluorescence, primary screen (AID 1126); settings: fluorescence 635 nm, higher = more signal;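 further: printed compound slides probed with Chrdl2 protein at 4 µg/mL for 1 h at 4 C; score merges 667 nm emission intensity with signal to noise over three replicate slides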
[20] = target: Concanavalin-A (Canavalia ensiformis) (UniProt P02866); assay: compounds binding concanavalin A lectin – biochemical, small-molecule microarray, Alexa647 label, 635 nm, artefact control for SMM control protein annotation, primary screen (AID 1127); settings: ConA-A647 binding fluorescence, higher = more signal;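 further: z combines 667 nm emission intensity with signal-to-noise across three replicate slides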
Concanavalin-A (Canavalia ensiformis), sequence (P02866 whole entry, looked up): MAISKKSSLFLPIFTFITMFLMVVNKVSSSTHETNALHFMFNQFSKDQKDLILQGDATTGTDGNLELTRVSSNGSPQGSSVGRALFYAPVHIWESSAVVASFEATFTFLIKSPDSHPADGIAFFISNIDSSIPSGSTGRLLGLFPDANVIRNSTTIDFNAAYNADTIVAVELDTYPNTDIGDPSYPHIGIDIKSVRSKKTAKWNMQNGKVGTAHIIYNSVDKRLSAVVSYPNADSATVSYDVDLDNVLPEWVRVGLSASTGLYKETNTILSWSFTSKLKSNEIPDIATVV

Albumin (Bos taurus), sequence (P02769 whole entry, looked up): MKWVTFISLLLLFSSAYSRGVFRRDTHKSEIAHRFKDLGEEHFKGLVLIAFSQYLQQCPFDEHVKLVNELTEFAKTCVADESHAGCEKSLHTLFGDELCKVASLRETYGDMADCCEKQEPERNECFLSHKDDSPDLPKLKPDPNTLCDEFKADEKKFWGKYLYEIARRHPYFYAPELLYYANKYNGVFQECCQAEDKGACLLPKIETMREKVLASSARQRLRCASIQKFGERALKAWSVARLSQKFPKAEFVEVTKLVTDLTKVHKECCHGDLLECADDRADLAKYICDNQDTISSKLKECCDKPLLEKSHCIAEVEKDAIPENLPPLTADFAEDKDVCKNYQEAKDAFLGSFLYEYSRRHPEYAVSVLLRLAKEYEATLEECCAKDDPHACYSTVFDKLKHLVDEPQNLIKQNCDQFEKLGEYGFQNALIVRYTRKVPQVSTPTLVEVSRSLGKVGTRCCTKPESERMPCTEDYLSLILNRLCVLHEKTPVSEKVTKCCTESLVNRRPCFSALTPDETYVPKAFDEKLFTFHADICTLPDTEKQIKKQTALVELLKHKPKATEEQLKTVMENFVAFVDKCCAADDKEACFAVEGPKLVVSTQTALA
Torsin-1A-interacting protein 1 (Homo sapiens), sequence (Q5JTV8 whole entry, looked up): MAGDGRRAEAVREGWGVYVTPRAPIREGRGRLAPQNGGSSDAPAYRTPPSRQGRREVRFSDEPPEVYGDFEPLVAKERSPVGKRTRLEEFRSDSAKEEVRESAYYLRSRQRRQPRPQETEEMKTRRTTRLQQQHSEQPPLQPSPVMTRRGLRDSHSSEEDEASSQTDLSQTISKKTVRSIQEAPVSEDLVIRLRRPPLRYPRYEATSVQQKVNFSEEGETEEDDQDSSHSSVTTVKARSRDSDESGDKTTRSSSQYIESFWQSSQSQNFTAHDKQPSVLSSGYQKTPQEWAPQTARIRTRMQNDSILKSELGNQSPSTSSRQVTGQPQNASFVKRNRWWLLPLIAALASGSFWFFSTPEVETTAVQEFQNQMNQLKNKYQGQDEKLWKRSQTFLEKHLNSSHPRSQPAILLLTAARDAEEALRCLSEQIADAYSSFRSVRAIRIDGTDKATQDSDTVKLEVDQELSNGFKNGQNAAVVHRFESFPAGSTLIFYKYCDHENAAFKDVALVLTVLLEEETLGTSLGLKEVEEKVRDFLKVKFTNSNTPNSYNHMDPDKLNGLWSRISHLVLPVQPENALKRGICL
Alpha-bungarotoxin (Bungarus multicinctus), sequence (P60615 whole entry, looked up): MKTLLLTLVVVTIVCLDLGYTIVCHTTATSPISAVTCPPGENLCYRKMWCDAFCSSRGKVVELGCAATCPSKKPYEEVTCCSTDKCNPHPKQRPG
Left-right determination factor 2 (Homo sapiens), sequence (O00292 whole entry, looked up): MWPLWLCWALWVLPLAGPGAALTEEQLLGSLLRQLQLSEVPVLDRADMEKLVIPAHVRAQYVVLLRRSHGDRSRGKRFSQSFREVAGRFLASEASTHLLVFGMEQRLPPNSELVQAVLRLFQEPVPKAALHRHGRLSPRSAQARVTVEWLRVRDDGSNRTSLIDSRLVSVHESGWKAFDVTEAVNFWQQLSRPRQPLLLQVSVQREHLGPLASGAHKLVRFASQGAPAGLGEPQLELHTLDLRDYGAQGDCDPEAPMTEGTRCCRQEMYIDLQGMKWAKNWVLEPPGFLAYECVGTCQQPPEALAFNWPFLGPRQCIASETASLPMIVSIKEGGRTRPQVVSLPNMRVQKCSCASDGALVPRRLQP

SMILES	composite z-score [1]	z-score [2]	composite z-score [3]	composite z-score [4]	composite z-score [5]	composite z-score [6]	composite z-score [7]	composite z-score [8]	composite z-score [9]	composite z-score [10]	composite z-score [11]	composite Z-score [12]	composite z-score [13]	composite z-score [14]	composite z-score [15]	composite z-score [16]	composite z-score [17]	composite z-score [18]	composite z-score [19]	composite z-score [20]
CC(C)[C@@H](OCc1ccccc1)[C@H](C)CON=C1[C@H]2CCn3c(=O)n(-c4ccccc4)c(=O)n3[C@H]2[C@H](O)[C@@H]2O[C@H]12	0.416	-4.23	0.677	-0.404	-0.366	-0.147	-0.134	-0.124	-0.005	0.251	0.667	0.382 (inactive)	-0.0072	-0.0527	-0.0291	0.476	-0.219	0.593	0.427	-0.0949
CCOC(=O)[C@H](Cc1ccccc1)NC(=O)CCC1CC(OC(=O)NCc2cccc3ccccc23)CC2(CCCC(COC(=O)NCCc3ccccc3OC)O2)O1 (stereo not given in full)	0.881	-1.06	0.584	0.38	-0.298	-0.195	0.191	-0.138	0.135	0.635	0.49	-0.564 (inactive)	0.121	-0.126	0.224	0.474	-0.114	1.19	0.241	0.879
CC(CCN1CCCc2nc(C)c(C)cc21)=NOC[C@@H](O)COCc1ccco1	-2.03	-0.62	1.73	0.264	-2.31	0.937	2.26	1.75	2.57	1.94	-1.47	5.36 (inactive)	1.67	0.826	-0.702	1.37	0.602	-0.109	1.58	-1.09
CCOC(=O)CCN1C(=O)[C@H]2[C@H]3[C@H](O)[C@H](O)CC(=NNC(=O)OCc4ccc(OC)cc4)[C@H]3CC[C@H]2C1=O	0.451	-2.44	0.214	-0.211	-0.509	0.0243	0.0121	0.0236	-0.176	0.354	0.33	0.0321 (inactive)	-0.0328	-0.061	-0.0767	0.205	-0.0428	0.576	0.382	-0.0813
CCO[C@H](c1cc(OC)cc([N+](=O)[O-])c1OC)[C@H](C)[C@@H](OC)[C@H](C)C=CCC(=O)OC	0.488	0.899	-0.0609	0.379	-0.103	-0.0383	-0.138	-0.445	-0.0844	0.696	0.825	0.179 (inactive)	-0.0947	-0.0907	0.725	0.0657	-0.0242	0.724	-0.0602	0.666
COC(=O)[C@H](C)NC(=O)CCC1CC(OC(=O)NCc2cccc3ccccc23)CC2(CCCC(COC(=O)NCc3ccccc3)O2)O1 (stereo not given in full)	1.15	-0.922	0.648	0.426	-0.543	-0.0721	-0.206	-0.495	0.177	0.389	-0.0725	0.142 (inactive)	0.062	-0.104	0.288	0.763	-0.206	1.26	0.7	0.984
CCc1cc2c(nc1CC)CCN(CCC(C)=NO[C@@H]1O[C@H](COC(C)=O)[C@@H](OC(C)=O)[C@H](OC(C)=O)[C@H]1OC(C)=O)C2	1.31	-0.998	1.3	-0.199	-0.502	0.0251	-0.291	-0.152	2.85	1.01	0.314	-0.0798 (inactive)	0.105	-0.0527	0.0275	1.34	0.388	1.32	0.922	0.571
COc1ccc(O[C@H]2C=C[C@@H](c3ccccc3)O[C@@H]2CO)cc1	-0.438	0.231	0.213	-0.329	-0.643	-0.148	0.0278	0.041	0.171	0.441	-0.311	-0.0521 (inactive)	0.0762	-0.104	0.131	-0.209	0.0797	-0.713	0.495	0.304
CC(C)(C)N1C(=O)[C@H]2[C@H]3[C@H](O)[C@H](O)CC(=NNC(=O)OCc4ccccc4)[C@H]3CC[C@H]2C1=O	0.978	-1.9	0.613	-0.0736	-0.313	-0.107	0.0141	0.0516	0.522	0.613	-0.316	0.175 (inactive)	-0.0071	-0.075	0.158	0.447	-0.0026	1.1	0.303	0.275
CCN1C(=O)[C@H]2[C@H]3[C@H](O)[C@H](O)CC(=NO[C@@H]4O[C@H](CO)[C@@H](O)[C@H](O)[C@H]4O)[C@H]3CC[C@H]2C1=O	0.442	1.2	0.486	-0.354	-1.04	-0.0529	0.204	0.117	0.196	0.497	-0.0203	0.121 (inactive)	-0.0783	-0.148	-0.0497	-0.0296	0.212	-0.305	0.43	0.634
O=C1C=C[C@@H](O)[C@@H]2[C@@H]3C(=O)N(Cc4ccc5c(c4)OCO5)C(=O)[C@@H]3CC[C@@H]12	0.701	-0.322	0.57	-0.112	-0.508	-0.147	-0.0626	-0.238	-0.127	0.123	0.147	-0.88 (inactive)	0.123	-0.0567	-0.137	0.163	0.129	0.627	0.761	0.748
O=C1[C@H]2[C@H]3[C@H](O)[C@H](O)CC(=NOCc4ccccc4)[C@@H]3CC[C@H]2C(=O)N1c1cccc(Oc2ccccc2)c1	1.32	0.0134	-0.0065	-0.0299	-0.699	-0.096	0.0639	0.0051	0.902	0.626	0.446	0.0894 (inactive)	-0.119	-0.147	0.146	0.536	0.397	1.32	0.0204	0.335
CC(C)[C@@H](OCc1ccccc1)[C@H](C)C=NOC[C@@H](O)[C@H]1O[C@@H]2OC(C)(C)O[C@@H]2[C@H]1O	0.436	-1.75	0.413	0.178	-0.606	-0.15	-0.634	0.848	0.145	0.278	0.0762	0.528 (inactive)	-0.0014	-0.147	-0.0043	0.223	0.614	0.574	0.314	1.07
CCOC(=O)CCN1C(=O)[C@H]2[C@H]3[C@H](O)[C@H](O)CC(=NO[C@@H]4O[C@H](CO)[C@@H](O)[C@H](O)[C@H]4O)[C@H]3CC[C@H]2C1=O	0.0713	0.587	0.523	0.112	-0.847	-0.0286	-0.156	-0.0309	-0.127	0.263	0.0221	-0.048 (inactive)	-0.15	-0.113	0.197	0.174	-0.0363	0.201	0.52	0.487
